Test systems include HCT-15 colon; HT29 colon; SNB-75 CNS; SNB-19 CNS; U251 CNS; PC-3 prostate; SK-MEL-5 melanoma; UACC-62 melanoma; LOX IMVI melanoma; SK-MEL-28 melanoma.
Common to all, as to test: NCI-60 one-dose screen, 48 h (100 = growth as untreated, 0 = no growth, -100 = all killed)
Holding throughout (conditions): 10 µM unless noted

This is part of a sample that, as a whole, favours compounds with a hit. Of some 83,000 tested, about 20% had one in any assay.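 48-hour exposure, single concentration, 96-well plates; percent growth endpoint where 0 means no net growth. Active: below 10.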 A number with no mark means an inactive call. Active and inactive are the calls of the source.

With `COC(=O)c1nc(-c2ccccc2)oc1S(=O)(=O)n1nc(C)cc1N`, the growth with HCT-15 colon is 46.9%; in the assay on HT29 colon, 17.5%; in the assay with SNB-75 CNS, 82.3%; in the assay with SNB-19 CNS, 96.6%; in the assay on U251 CNS it was 101%; with PC-3 prostate, 104%. Further, the growth in the assay on SK-MEL-5 melanoma was 92.3%; with UACC-62 melanoma, 89.4%; in the assay with LOX IMVI melanoma, 76.8%; with SK-MEL-28 melanoma, 87.4%.

In the case of `C=C(C)[C@@H]1CC[C@]2(C(=O)N3CCN(C)CC3)CC[C@]3(C)[C@H](CC[C@@H]4[C@@]5(C)C/C(=C/c6ccco6)C(=O)C(C)(C)[C@@H]5CC[C@]43C)[C@@H]12`, the growth with HCT-15 colon was 46.6%; in the assay with HT29 colon, 25.8%; with SNB-75 CNS, 68%; in the assay with SNB-19 CNS it was 80.1%; with U251 CNS it was 60.9%; in the assay on PC-3 prostate, 37.2%. Moreover, the growth in the assay on SK-MEL-5 melanoma is 68.9%; in the assay on UACC-62 melanoma it was 76.1%; in the assay with LOX IMVI melanoma, 30.1%; in the assay with SK-MEL-28 melanoma it was 55.7%.

Regarding `COC(=O)[C@]1(C)CCC[C@]2(C)[C@H]3C[C@H]4C(C(C)C)=C[C@]3(CC[C@H]21)[C@@H]1C(=O)N(CCC#N)C(=O)[C@@H]14`, the growth in the assay with HCT-15 colon is 83.2%; in the assay with HT29 colon, 70.5%; in the assay on SNB-75 CNS it was 93%; with SNB-19 CNS, 102%; with U251 CNS it was 87.8%; in the assay with PC-3 prostate it was 31.2%. In addition, the growth in the assay on SK-MEL-5 melanoma is 71.6%; in the assay with UACC-62 melanoma it was 62.9%; in the assay with LOX IMVI melanoma, 98.1%; in the assay with SK-MEL-28 melanoma, 108%.

For the compound `CCCCCCCc1n(Cc2ccc3ccccc3c2)c2ccccc2[n+]1Cc1ccc2ccccc2c1`, the growth in the assay with HCT-15 colon was -80% (active); in the assay on HT29 colon, -84.3% (active); in the assay on SNB-75 CNS, -86.8% (active); with SNB-19 CNS, -77.9% (active); in the assay with U251 CNS, -79.8% (active); with PC-3 prostate, -88.7% (active). For the same compound, the growth with SK-MEL-5 melanoma is -92.8% (active); with UACC-62 melanoma it was -89.6% (active); in the assay with LOX IMVI melanoma it was -75.1% (active); in the assay on SK-MEL-28 melanoma, -85.4% (active).

For the compound `COc1ccc(/C(=N\O)c2cc(C)c(OC)c(C)c2)cc1O`, the growth in the assay with HCT-15 colon was 16.3%; with HT29 colon, -8.4% (active); in the assay on SNB-75 CNS, 38.4%; in the assay with SNB-19 CNS, 29.8%; in the assay with U251 CNS, 22.1%; in the assay with PC-3 prostate it was 37.6%. Moreover, the results for the growth with SK-MEL-5 melanoma, in the assay with LOX IMVI melanoma and in the assay with SK-MEL-28 melanoma were -7.18% (active), 24.2% and 55.4%, respectively.

Regarding `COc1cc(C(=O)Nc2cc(O)c(C/C=C(\C)CCC=C(C)C)c(O)c2)cc2c1O[C@]1(C)CC[C@@H](O)C(C)(C)[C@H]1C2`, the growth was 1.55% (active) in the assay with HCT-15 colon; -25.5% (active) with HT29 colon; 20.2% with SNB-75 CNS; 32.2% with SNB-19 CNS; 6.63% (active) in the assay with U251 CNS; 18.1% with PC-3 prostate. Further, the growth in the assay on SK-MEL-5 melanoma was -39.6% (active); in the assay on LOX IMVI melanoma, -33.8% (active); with SK-MEL-28 melanoma, 25.8%.

Turning to `CCCCCCCCCCCCCC1=NCC[N+]1(CCO)Cc1ccccc1` (stereo not given), the growth in the assay with HCT-15 colon was -89.4% (active); with HT29 colon, -89.3% (active); in the assay on SNB-75 CNS, 66%; in the assay with SNB-19 CNS it was -82.1% (active); in the assay with U251 CNS, -88.7% (active); in the assay with PC-3 prostate, -88.4% (active). Further, the growth with SK-MEL-5 melanoma is -73.6% (active); in the assay on LOX IMVI melanoma, -92% (active); in the assay with SK-MEL-28 melanoma, -90.7% (active).

`N#Cc1c(-c2ccc(F)cc2)nc(N/N=C/c2cccc(O)c2)nc1N1CCOCC1`: the growth is 69.5% with HCT-15 colon; 79.8% in the assay on HT29 colon; 73.9% with SNB-75 CNS; 96.1% in the assay with SNB-19 CNS; 73.5% with U251 CNS; 72.7% with PC-3 prostate. Also, the results for the growth in the assay on SK-MEL-5 melanoma, with LOX IMVI melanoma and in the assay with SK-MEL-28 melanoma were 90%, 85.2% and 99%, respectively.

In the case of `CCOC(=O)C1=C(C)n2nc(CC#N)c(C#N)c2NC1c1ccc(CC)cc1` (stereo not given), the growth in the assay with HCT-15 colon is 99.6%; in the assay on HT29 colon, 107%; in the assay with SNB-75 CNS, 88.5%; with SNB-19 CNS, 106%; in the assay with U251 CNS it was 101%; in the assay on PC-3 prostate, 90.8%. Besides, the growth with SK-MEL-5 melanoma is 96.6%; with LOX IMVI melanoma, 92.7%; with SK-MEL-28 melanoma it was 103%.

For the compound `OCCNc1nc(NCCO)nc(Nc2ccc(C3=NN(c4cc(Cl)cc(Cl)c4)C(c4ccccc4)C3)cc2)n1` (stereo not given), the growth is 27.5% in the assay with HCT-15 colon; 9.1% (active) in the assay on HT29 colon; 52.5% in the assay with SNB-75 CNS; 58.7% with SNB-19 CNS; 27.2% in the assay on U251 CNS; 24.5% in the assay on PC-3 prostate. For the same compound, the growth with SK-MEL-5 melanoma is 51.7%; in the assay on LOX IMVI melanoma it was -36.9% (active); with SK-MEL-28 melanoma it was 49.9%.

`NS(=O)(=O)c1ccc(N2Cc3cc(Cl)ccc3OC3=C2C(=O)N(CC2CCCCC2)C3=O)cc1`: the growth in the assay with HCT-15 colon is -79.2% (active); with HT29 colon, -67.4% (active); with SNB-75 CNS, -98.4% (active); with SNB-19 CNS it was -6.19% (active); with U251 CNS, -91.3% (active); with PC-3 prostate it was -61.9% (active). Moreover, the growth in the assay with SK-MEL-5 melanoma was -94.4% (active); with LOX IMVI melanoma it was -86.2% (active); in the assay with SK-MEL-28 melanoma, -93.1% (active).

On to `CN(C)C(CNc1oc(-c2cccc3ccccc23)nc1C#N)c1ccco1` (stereo not given), for which the growth was 79.8% with HCT-15 colon; 72.1% in the assay with HT29 colon; 71.5% in the assay with SNB-75 CNS; 101% in the assay with SNB-19 CNS; 80.4% with U251 CNS; 89.5% with PC-3 prostate. Besides, the figures for the growth in the assay with SK-MEL-5 melanoma, in the assay on LOX IMVI melanoma and with SK-MEL-28 melanoma were 91.7%, 95.8% and 96.3%, respectively.

Take `CC(C)(C)c1nc2c(s1)c1nc(N)ncc1c1ccc(NS(=O)(=O)c3c(F)cccc3F)c(F)c12`: the growth with HCT-15 colon is 42.7%; with HT29 colon, 10.8%; with SNB-75 CNS, 57.4%; in the assay on SNB-19 CNS, 105%; in the assay on U251 CNS, 73%; with PC-3 prostate, 51.9%. The growth with SK-MEL-5 melanoma is 36.1%; with LOX IMVI melanoma, 20.5%; in the assay with SK-MEL-28 melanoma, 4.5% (active).

Regarding `O=S(=O)(O)c1ccc(N=NSc2ccc3ccccc3c2)cc1`, the growth is 104% in the assay on HCT-15 colon; 93.8% in the assay on HT29 colon; 113% with SNB-75 CNS; 105% in the assay with SNB-19 CNS; 96.9% in the assay with U251 CNS; 81.3% in the assay with PC-3 prostate. Also, the growth with SK-MEL-5 melanoma is 100%; in the assay with LOX IMVI melanoma it was 86.8%; with SK-MEL-28 melanoma, 106%.

Source of the values: PubChem BioAssay (NCI).
